# Activity calls are given as the source filed them.
# How the values were obtained:
# [1] = small molecules captured by biotinylated probe aFSTL3 – biochemical, small-molecule microarray, fluorescence 635/667, stem cell growth factor project, primary screen (AID 1064); settings: higher = more signal;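 also: measures binding of the biotinylated anti-FSTL3 antibody to printed compounds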
# [2] = binders from COS7 lysate, DM2A8 probe, primary screen, torsin A project, cell lysate, small-molecule microarray, fluorescence 635/667 (AID 1065); settings: higher = more signal, COS7 lysate expressing mutant human TOR1A
# [3] = small molecules captured by biotinylated probe aFGF2 – biochemical, small-molecule microarray, fluorescence 635/667, stem cell growth factor project, primary screen (AID 1067); settings: higher = more signal;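 also: measures binding of biotinylated aFGF2 protein to printed compounds on slides; z-score merges feature fluorescence and signal-to-noise across triplicate slides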
# [4] = small molecules captured by biotinylated probe aFGF10 – biochemical, small-molecule microarray, fluorescence 635/667, stem cell growth factor project, primary screen (AID 1071); settings: higher = more signal;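 also: score merges 667 nm spot intensity and signal to noise from triplicate slides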
# [5] = biological target: Neurogenic locus notch homolog protein 2 (Homo sapiens) (UniProt Q04721); experiment: small molecules binding Notch2 protein – biochemical, small-molecule microarray, 635 nm fluorescence, stem cell growth factors, primary screen (AID 1073); settings: higher = more signal
# Sequence of Neurogenic locus notch homolog protein 2 (Homo sapiens) (Q04721 whole entry, looked up, canonical isoform): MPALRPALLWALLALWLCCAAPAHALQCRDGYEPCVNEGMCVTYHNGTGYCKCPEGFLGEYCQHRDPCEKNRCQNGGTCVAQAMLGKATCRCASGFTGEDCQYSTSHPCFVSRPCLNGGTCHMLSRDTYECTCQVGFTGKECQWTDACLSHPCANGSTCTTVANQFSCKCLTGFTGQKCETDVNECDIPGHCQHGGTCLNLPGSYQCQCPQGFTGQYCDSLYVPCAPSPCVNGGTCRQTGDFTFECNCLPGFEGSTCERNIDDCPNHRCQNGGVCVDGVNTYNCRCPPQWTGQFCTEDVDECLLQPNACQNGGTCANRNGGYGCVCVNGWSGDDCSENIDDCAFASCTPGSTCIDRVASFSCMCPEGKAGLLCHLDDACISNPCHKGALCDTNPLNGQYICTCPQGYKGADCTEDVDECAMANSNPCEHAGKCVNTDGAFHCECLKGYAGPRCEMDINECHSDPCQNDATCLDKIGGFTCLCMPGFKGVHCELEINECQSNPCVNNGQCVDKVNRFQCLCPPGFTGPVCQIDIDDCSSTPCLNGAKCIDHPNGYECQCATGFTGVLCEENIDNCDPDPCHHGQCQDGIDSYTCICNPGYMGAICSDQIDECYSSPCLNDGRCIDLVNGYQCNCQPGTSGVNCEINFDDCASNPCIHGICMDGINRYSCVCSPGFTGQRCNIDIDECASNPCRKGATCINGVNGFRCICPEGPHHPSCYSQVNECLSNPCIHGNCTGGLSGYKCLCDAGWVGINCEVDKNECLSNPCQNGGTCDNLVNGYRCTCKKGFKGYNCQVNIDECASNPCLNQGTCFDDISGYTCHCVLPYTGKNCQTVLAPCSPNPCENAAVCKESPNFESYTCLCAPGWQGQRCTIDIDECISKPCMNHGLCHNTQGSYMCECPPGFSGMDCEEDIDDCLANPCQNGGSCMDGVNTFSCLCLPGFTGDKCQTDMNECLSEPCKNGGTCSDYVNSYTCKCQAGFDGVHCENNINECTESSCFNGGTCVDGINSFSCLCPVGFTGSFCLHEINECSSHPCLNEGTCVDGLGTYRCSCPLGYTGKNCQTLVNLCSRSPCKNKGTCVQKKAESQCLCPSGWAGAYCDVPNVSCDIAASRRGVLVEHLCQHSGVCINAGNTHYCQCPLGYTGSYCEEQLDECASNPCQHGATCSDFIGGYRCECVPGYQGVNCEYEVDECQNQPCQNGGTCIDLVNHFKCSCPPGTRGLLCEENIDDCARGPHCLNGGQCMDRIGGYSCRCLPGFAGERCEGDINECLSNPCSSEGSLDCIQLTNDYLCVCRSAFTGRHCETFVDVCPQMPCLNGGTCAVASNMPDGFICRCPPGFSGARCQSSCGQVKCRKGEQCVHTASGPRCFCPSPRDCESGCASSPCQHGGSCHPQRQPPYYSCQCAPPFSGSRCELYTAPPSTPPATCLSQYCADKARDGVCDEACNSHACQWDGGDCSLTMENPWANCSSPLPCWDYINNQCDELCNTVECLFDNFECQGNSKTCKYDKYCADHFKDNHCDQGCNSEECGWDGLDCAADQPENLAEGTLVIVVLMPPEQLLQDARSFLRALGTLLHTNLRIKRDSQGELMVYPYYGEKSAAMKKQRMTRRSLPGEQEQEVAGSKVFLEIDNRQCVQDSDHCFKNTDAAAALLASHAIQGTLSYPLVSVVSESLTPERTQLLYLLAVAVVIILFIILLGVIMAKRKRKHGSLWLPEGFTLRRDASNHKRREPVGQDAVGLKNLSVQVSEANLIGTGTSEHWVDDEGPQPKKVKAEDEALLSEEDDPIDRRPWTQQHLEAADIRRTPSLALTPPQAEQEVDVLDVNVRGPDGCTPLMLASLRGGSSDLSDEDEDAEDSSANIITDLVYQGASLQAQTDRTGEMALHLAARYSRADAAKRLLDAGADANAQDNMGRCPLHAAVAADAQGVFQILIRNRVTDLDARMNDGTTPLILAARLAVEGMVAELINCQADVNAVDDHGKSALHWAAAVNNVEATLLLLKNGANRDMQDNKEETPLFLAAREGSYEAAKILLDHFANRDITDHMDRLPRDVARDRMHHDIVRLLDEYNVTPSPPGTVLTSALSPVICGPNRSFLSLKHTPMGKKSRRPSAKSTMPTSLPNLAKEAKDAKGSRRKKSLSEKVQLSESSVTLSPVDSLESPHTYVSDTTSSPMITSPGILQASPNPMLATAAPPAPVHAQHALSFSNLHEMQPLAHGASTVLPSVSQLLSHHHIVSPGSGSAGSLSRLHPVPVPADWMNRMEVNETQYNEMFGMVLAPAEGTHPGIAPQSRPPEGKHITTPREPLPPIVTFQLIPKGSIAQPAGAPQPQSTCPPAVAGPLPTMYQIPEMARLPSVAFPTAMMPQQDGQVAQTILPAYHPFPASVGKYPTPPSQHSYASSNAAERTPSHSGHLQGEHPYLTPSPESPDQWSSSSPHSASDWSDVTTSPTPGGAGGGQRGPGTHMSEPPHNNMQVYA
# [6] = biological target: Pro-neuregulin-1, membrane-bound isoform (Homo sapiens) (UniProt Q02297); experiment: small molecules binding neuregulin-1 protein – biochemical, small-molecule microarray, fluorescence 635/667, psychiatric disease protein project, primary screen (AID 1075); settings: NRG1 binding, 635 nm fluorescence, higher = more signal;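 also: score combines 667 nm spot fluorescence with signal to noise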
# [7] = system: Neuregulin-1 EGF-like domain; experiment: small molecules binding NRG1 EGF domain – biochemical, small-molecule microarray, 635 nm fluorescence, primary screen (AID 1081); settings: higher = more signal;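 also: binding of the protein to compounds printed on small-molecule microarray slides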
# [8] = FRG1 expression reporter modulators in myotubes – cell-based, C2C12 myotubes, firefly/Renilla luciferase, luminescence, FRG1 inhibition for FSHD, primary screen (AID 1084); settings: FRG1 promoter luciferase, higher = more signal, called active from +8 up or from −8 down
# [9] = small molecules captured by biotinylated probe aFST – biochemical, small-molecule microarray, fluorescence 635/667, stem cell growth factor project, primary screen (AID 1086); settings: higher = more signal;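 also: score merges 667 nm fluorescence with signal-to-noise of each printed compound spot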
# [10] = binders of probe aHhip on microarray, primary screen, stem cell growth factor project, biochemical, small-molecule microarray, fluorescence 635/667 (AID 1087); settings: higher = more signal;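 also: score merges spot fluorescence at 667nm with spot signal to noise ratio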
# [11] = system: PRMT1 (protein arginine N-methyltransferase 1); experiment: small molecules binding arginine methyltransferase PRMT1 – biochemical, small-molecule microarray, 635 nm fluorescence, primary screen (AID 1088); settings: higher = more signal;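 also: binding of Prmt1 protein to compounds spotted on small-molecule microarray slides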
# [12] = growth effects on S. cerevisiae YJM789 – YJM789 clinical isolate, OD600, 24 h, basal, primary screen (AID 1089); settings: higher = more signal, called active from +8 up or from −8 down;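 also: growth of clinical yeast isolate S. cerevisiae YJM 789 seeded 1000 cells per well; test concentration not given here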
# [13] = S. pombe growth modifiers, basal conditions – strain 972, OD600, 24 h, no modulator, primary screen (AID 1090);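 also: basal condition with compound alone and no growth modifier present; test concentration not given here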; settings: S. pombe 972 growth, higher = more signal, called active from +8 up or from −8 down
# [14] = budding yeast growth modifiers under rapamycin – strain BY4716, OD600, 96 h, primary screen (AID 1091); also: test concentration not given here; settings: S. cerevisiae BY4716 + rapamycin, higher = more signal, called active from +8 up or from −8 down
# [15] = biological target: Torsin-1A-interacting protein 2 (Homo sapiens) (UniProt Q8NFQ8); experiment: small molecules binding lysate-expressed LULL1 – cell lysate, human LULL1 lysate, 635/667 nm fluorescence, primary screen (AID 1092); settings: small-molecule microarray, hLULL1 lysate binding, 635 nm fluorescence; higher = more signal;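 also: probe is lysate of COS7 cells overexpressing human LULL1; score merges per-feature 667 nm fluorescence with signal-to-noise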
# [16] = optical density change of DRC41 E. coli – strain DRC41, OD650, 24 h, E. coli filamentation project, primary screen (AID 1093);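 also: MC1000 strain lacking acrAB efflux and sulA so SOS filamentation is blocked; test concentration not given here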; settings: E. coli DRC41 growth, higher = more signal, called active from +8 up or from −8 down
# [17] = probe aLefty2 binding to arrayed compounds – biochemical, biotinylated probe, 635/667 nm fluorescence, primary screen (AID 1094); settings: small-molecule microarray, higher = more signal;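 also: score merges spot fluorescence near 667 nm with spot signal-to-noise ratio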
# [18] = system: Noggin (protein binding on small-molecule microarray); experiment: small molecules binding Noggin protein – biochemical, 635/667 nm fluorescence, primary screen (AID 1095); settings: 635 nm fluorescence, higher = more signal;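 also: score merges 667 nm feature fluorescence with signal to noise over triplicate slides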
# [19] = biological target: Neurogenic locus notch homolog protein 3 (Homo sapiens) (UniProt Q9UM47); experiment: small molecules binding NOTCH3 protein – biochemical, 635/667 nm fluorescence, primary screen (AID 1096); settings: small-molecule microarray, 635 nm fluorescence, higher = more signal
# Sequence of Neurogenic locus notch homolog protein 3 (Homo sapiens) (Q9UM47 whole entry, looked up): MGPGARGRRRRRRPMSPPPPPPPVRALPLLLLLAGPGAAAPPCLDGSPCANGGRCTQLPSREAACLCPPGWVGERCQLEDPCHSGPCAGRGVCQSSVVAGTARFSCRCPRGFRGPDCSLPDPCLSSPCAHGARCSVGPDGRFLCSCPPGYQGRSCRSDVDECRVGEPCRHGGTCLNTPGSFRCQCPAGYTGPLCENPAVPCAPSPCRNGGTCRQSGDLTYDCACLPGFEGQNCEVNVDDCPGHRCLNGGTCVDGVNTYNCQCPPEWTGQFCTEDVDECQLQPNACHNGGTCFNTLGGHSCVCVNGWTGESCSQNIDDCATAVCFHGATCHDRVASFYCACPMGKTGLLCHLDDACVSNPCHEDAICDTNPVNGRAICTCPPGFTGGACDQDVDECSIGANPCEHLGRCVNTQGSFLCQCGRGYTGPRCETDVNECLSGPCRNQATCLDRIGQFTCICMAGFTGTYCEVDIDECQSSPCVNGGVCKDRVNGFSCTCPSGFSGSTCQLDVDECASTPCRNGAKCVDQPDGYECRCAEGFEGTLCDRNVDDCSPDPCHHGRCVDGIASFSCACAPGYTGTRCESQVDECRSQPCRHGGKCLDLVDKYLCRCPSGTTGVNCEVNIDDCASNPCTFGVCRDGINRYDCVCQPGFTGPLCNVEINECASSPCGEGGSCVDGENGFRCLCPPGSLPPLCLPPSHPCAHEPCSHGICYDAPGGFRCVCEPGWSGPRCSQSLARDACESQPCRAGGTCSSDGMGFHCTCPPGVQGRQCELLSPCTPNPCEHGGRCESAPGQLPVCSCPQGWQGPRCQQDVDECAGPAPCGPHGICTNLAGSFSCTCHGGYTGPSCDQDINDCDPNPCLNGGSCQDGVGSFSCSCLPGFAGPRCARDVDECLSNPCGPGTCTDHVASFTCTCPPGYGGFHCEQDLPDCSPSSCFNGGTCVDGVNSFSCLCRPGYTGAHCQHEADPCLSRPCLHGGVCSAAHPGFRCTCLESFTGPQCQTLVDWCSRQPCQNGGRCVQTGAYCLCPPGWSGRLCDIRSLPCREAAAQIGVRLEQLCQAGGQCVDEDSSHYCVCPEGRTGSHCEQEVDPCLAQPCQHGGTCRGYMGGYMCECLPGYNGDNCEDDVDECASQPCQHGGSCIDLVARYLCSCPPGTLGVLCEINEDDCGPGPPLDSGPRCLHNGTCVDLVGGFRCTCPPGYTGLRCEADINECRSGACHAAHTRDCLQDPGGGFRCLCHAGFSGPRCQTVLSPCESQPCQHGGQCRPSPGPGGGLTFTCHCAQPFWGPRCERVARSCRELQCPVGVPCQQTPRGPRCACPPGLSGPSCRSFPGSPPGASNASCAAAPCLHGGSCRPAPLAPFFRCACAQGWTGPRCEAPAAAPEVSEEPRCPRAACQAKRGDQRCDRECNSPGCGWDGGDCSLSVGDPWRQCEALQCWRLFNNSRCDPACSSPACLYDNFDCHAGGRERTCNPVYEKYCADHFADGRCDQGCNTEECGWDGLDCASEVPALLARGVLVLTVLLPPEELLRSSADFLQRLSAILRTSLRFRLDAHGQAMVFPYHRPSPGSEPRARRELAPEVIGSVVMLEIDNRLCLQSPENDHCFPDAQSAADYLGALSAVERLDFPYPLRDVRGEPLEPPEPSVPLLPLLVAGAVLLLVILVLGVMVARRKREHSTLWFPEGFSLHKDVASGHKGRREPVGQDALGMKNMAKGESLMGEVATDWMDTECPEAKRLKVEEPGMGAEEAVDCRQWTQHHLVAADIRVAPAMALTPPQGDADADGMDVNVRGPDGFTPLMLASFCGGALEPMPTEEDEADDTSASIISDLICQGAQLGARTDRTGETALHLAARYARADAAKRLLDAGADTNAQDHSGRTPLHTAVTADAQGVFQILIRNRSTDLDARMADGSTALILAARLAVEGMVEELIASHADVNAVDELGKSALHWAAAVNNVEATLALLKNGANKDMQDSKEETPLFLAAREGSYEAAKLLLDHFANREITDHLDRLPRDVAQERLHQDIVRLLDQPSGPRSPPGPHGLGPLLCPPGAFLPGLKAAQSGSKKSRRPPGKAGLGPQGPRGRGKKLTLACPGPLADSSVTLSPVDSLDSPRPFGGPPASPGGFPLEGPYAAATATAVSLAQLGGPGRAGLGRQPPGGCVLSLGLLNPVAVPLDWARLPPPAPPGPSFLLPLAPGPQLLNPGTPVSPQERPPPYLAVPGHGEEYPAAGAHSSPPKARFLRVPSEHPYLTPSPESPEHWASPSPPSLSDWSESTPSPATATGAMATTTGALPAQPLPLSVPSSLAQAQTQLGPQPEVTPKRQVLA
# [20] = probe aEGFR binding to arrayed compounds – biochemical, biotinylated probe, 635/667 nm fluorescence, primary screen (AID 1097); settings: small-molecule microarray, higher = more signal;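 also: probe is a biotinylated anti-EGFR antibody binding compounds printed on slides; score combines fluorescence near 667 nm and signal to noise of each spot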
Structure (SMILES),composite z-score [1],composite z-score [2],composite z-score [3],composite z-score [4],composite z-score [5],composite z-score [6],composite z-score [7],z-score [8],composite z-score [9],composite z-score [10],composite z-score [11],z-score [12],z-score [13],z-score [14],composite z-score [15],z-score [16],composite z-score [17],composite z-score [18],composite z-score [19],composite z-score [20]
Cc1ccc(S[C@]2(C(=O)NC(C)C)CC(=O)N(Cc3ccccc3Cl)[C@@H]2c2ccc(CO)cc2I)cc1,0.319,-0.756,-0.223,-0.719,-1.31,1.85,1.02,-1.42 (inactive),-0.377,-0.0994,1.14,-1.59 (inactive),-1.98 (inactive),0.239 (inactive),1.81,0.0987 (inactive),0.0282,-0.28,-0.317,-0.287
Cc1ccc(C(C)CC(O)C2C=CC3C(=O)N(c4ccccc4)C(=O)C3N2Nc2ccc([N+](=O)[O-])cc2)o1 (stereo not given),-0.0729,0.123,0.0757,0.513,1.51,1.69,1.2,0.296 (inactive),1.51,0.0373,1.55,0.0574 (inactive),0.593 (inactive),1.31 (inactive),3.1,-0.468 (inactive),0.157,0.181,1.1,0.0807
C=CC[C@]1(C(=O)N2CCCCC2)N=C(c2ccc(OCCCO)cc2)O[C@H]1c1ccccc1,1.08,0.785,0.0472,0.452,0.668,1.77,1.17,-1.11 (inactive),1.63,1.27,1.58,-1.97 (inactive),-5.54 (inactive),-2.04 (inactive),3.21,1.14 (inactive),0.495,1.06,0.369,0.35
C=C(CCCC)C(=O)CC[C@@H](OC(=O)c1cccnc1)c1ccc(CO)o1,-0.45,0.0802,-0.008,0.601,0.88,1.05,1.07,-0.434 (inactive),0.391,0.122,1.55,0.544 (inactive),0.115 (inactive),0.275 (inactive),1.45,-0.211 (inactive),-0.105,1.61,1.12,0.021
CCCC=C(CCC)[C@@H](NC(=O)Oc1ccc(F)cc1)c1ccc(C(=O)OC)cc1,0.415,0.175,0.0883,0.48,1.52,-0.454,0.482,-3.81 (inactive),0.794,-0.121,0.598,0.876 (inactive),1.99 (inactive),2.32 (inactive),3,-0.211 (inactive),0.212,-0.149,0.775,0.601
C=CCNC(=O)[C@H]1[C@@H]2C(=O)O[C@@H](c3ccccc3)[C@@H](c3ccccc3)N2[C@@H](c2ccc(O)cc2)[C@]12C(=O)N(C(=O)OCCOC)c1ccc(C#CCNC(N)=O)cc12,-0.14,-0.019,-0.0996,0.379,0.729,0.0037,0.879,-0.226 (inactive),0.007,0.0722,1.42,0.905 (inactive),0.311 (inactive),1.63 (inactive),0.922,-0.781 (inactive),0.136,0.79,0.924,0.0821
O=C1O[C@H](c2ccccc2)[C@H](c2ccccc2)N2[C@H]1[C@@H](C(=O)N1CCN(c3ncccn3)CC1)[C@]1(C(=O)Nc3ccc(C#CC4=CCCCC4)cc31)[C@H]2c1ccc(O)cc1,-0.001,0.542,-0.0523,0.768,1.28,1.11,1.24,-0.63 (inactive),0.502,-0.201,1.54,1.92 (inactive),1.48 (inactive),2.97 (inactive),2.76,0.454 (inactive),-0.0313,0.555,0.79,0.0624
CC(C)C(=C=CC[C@@H](O)c1ccccc1OCCO)CCO,-0.386,-0.193,-0.115,0.269,0.0761,1.71,1.36,-1.6 (inactive),0.285,-0.214,0.895,-2.18 (inactive),-17.8 (active),-2.09 (inactive),-0.559,0.364 (inactive),-0.0998,0.315,0.428,-0.096
O=C1c2ccccc2[C@](Cc2ccccc2I)(C(=O)NC2CC2)[C@H](c2ccc(CO)cc2)N1Cc1ccccc1,0.16,-0.211,-0.0335,0.483,0.543,0.458,0.774,-3.11 (inactive),-0.364,-0.0994,0.735,-0.835 (inactive),-0.388 (inactive),-1.15 (inactive),2.86,0.192 (inactive),-0.0741,0.133,0.566,-0.0681

# From PubChem BioAssay
